Results on 56 compounds are retold here after PubChem BioAssay AID1851 (National Center for Advancing Translational Sciences (NCATS), 2009).

Screen size: about 16,000 compounds; about 5,100 (32%) were called active. Another 25% or so got no clear call; they are omitted. The call rests on the fitted dose curve; in most records, active means well fitted curve in the direction sought with a large enough effect; inconclusive means small, poorly fitted or top-dose-only effect, or effect the other way; inactive means no such curve, though single readings can be large or run the other way. This is one part of the list.
On the % scale 0 is the no-effect control and ±100 the full control effect.

The target in the assay is Cytochrome P450 3A4 (Homo sapiens) (UniProt P08684). The experiment in a line: Cytochrome panel assay with activity outcomes. As to conditions: recombinant CYP, pro-luciferin dealkylation, luminescence, p450-cyp3a4; series mostly up to 57.1 µM.
Cytochrome P450 3A4 (Homo sapiens), sequence (P08684 whole entry, looked up): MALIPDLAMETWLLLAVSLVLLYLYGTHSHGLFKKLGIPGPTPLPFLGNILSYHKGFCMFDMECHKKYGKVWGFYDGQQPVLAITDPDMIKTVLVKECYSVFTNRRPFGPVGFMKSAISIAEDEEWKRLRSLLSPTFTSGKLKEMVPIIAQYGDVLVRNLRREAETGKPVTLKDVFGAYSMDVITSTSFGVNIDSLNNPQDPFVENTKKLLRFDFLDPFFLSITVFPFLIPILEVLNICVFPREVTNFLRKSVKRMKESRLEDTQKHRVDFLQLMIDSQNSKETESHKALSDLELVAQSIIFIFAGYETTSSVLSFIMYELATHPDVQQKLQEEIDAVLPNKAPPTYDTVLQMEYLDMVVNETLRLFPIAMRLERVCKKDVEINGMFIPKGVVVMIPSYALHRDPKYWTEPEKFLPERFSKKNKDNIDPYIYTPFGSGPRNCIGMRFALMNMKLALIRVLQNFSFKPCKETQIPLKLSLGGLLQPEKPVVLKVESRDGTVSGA
For the compound `Cc1ccccc1Cn1nc(C)c(NC(=O)c2sc3ccccc3c2Cl)c1C`, the concentration at half-maximal activity (AC50) is 11.2 µM (active).
Take `CCCc1nnc(SCC(=O)N2CCCC(C)C2)n1CC1CCCO1` (stereo unspecified): the AC50 was 8.91 µM (active).
For the compound `CC(C)(C)c1onc(OCP(=O)(O)O)c1C[C@@H](N)C(=O)O`, the AC50 result is “inactive”.
On the same count and under the same terms, with `COc1ccc(C(=O)Nc2ccc(C(=O)OCC(=O)c3ccccc3)cc2)cc1` the entry was “inactive”.
In the case of `CCCn1nc2cc(C(=O)NCc3ccc4c(c3)OCO4)ccc2c1OCC`, the activity, negative = inhibition was 32.6% [at 2.29 µM] (inactive).
On to `CCN1CCN(S(=O)(=O)c2ccc(Cl)c(C(=O)Nc3nnc(CC(C)C)s3)c2)CC1`, for which the AC50 is 14.1 µM (active).
`CC(C)(C)N1C(=O)[C@H]2[C@H]3[C@H](O)[C@H](O)C/C(=N/NC(=O)OCc4ccccc4)[C@@H]3CC[C@@H]2C1=O`: the activity, negative = inhibition is -15% [at 11.4 µM] (inactive).
With `Cc1ccc(C)c(-c2cc(C(=O)NCc3cccs3)c3ccccc3n2)c1`, the AC50 was 1.41 µM (active).
Still for that read-out and setting: with `C=CCc1cccc2cc(C(=O)N(CC)CC)c(=O)oc12` the figure was 11.2 µM (active); with `CC12CCC(C(=O)Nc3cccc4ccccc34)(C1Br)C2(C)C` (stereo unspecified), 11.2 µM (active); with `Cc1nn(C)c(C)c1CNC(=O)c1cnn2c1NC(c1ccccc1)CC2C(F)(F)F` (stereo unspecified), 12.6 µM (active).
Consider `c1c[nH]c(CN2CCN(Cc3ncc[nH]3)CC2)n1`, for which the activity, negative = inhibition is -22.2% [at 11.4 µM] (inactive).
Same read-out and setting: the figure for `C[N+]1(C)CCc2cc(O)c(O)cc2[C@H]1Cc1ccc(O)c(O)c1` is -3.96% [at 11.4 µM] (inactive).
`O=C(OCC1CC(c2ccccc2)=NO1)c1ccc(Cl)cc1` (stereo unspecified): the AC50 result is “inactive”.
`O=C(O)CCCCCNC(=O)c1ccncc1`: the AC50 result was “inactive”.
The same measure, in the same setting: the entry for `COCC(=O)N1CCC2(CC1)CN(C(=O)Nc1ccc(OC)cc1)C2` is “inactive”; for `COC(=O)C1CC1C(NC(=O)[C@H]1CCCCN1)c1ccccc1` (stereo partly specified) it is 10 µM (active).
With `Clc1ccc(-c2nnc(-c3ccco3)o2)cc1`, the activity, negative = inhibition was 1.16% [at 11.4 µM] (inactive).
For the compound `COC(=O)[C@@]1(Cc2ccc(F)cc2)[C@H]2c3cc(C(=O)N4CCCC4)n(Cc4cccc5ccccc45)c3C[C@H]2CN1C(=O)c1ccccc1`, the half-maximal activity concentration (AC50) is 2 µM (active).
As for `CC(C)n1nnnc1SCC(=O)c1ccc2c(c1)OCCO2`, the AC50 result was “inactive”.
`O=C(Nc1ccccc1Cl)c1ccccc1Cl`: the AC50 result was “inactive”.
The same measure, in the same setting: with `c1ccc(CNc2ccnc(-c3cccnc3)n2)cc1` the figure was 0.631 µM (active).
Same read-out and setting: the entry for `O=c1onc(-c2cccs2)n1Cc1ccccc1` is “inactive”; for `CCOc1ccccc1NC(=O)C1=C(C)NC(=O)NC1c1cccc(OC)c1OC` (stereo unspecified) it is 3.98 µM (active); for `COc1ccc(C2C(C(=O)c3ccco3)=C(O)C(=O)N2Cc2cccnc2)cc1OC` (stereo unspecified) it is “inactive”.
Same read-out and setting: with `COc1ccccc1CCn1c(=O)c(-c2cccs2)nc2cncnc21` the figure was 3.16 µM (active).
As to `Cc1cc2c(nc1C)CCCN2CC(O)CN1CCCc2nc(C)c(C)cc21`, the activity, negative = inhibition was -8.33% [at 11.4 µM] (inactive).
Take `Cc1nnc(NC(=O)CSc2ncnc3c2cnn3-c2ccccc2C)s1`: the AC50 result is “inactive”.
Consider `CC(C)OC(=O)c1cc2c(ccn2C)n1CC(=O)N1CCC(Cc2ccccc2)CC1`, for which the AC50 is 7.08 µM (active).
Still for that read-out and setting: with `Cc1cc(C)cc(Oc2nn[nH]n2)c1` the entry was “inactive”.
Take `CCOC(=O)c1cc2c(=O)n3ccccc3nc2n(CCCOC)c1=NC(=O)C(C)(C)C`: the AC50 is 15.8 µM (active).
The same measure, in the same setting: with `Cc1ccccc1C(=O)Nc1ccc(N2CCOCC2)nc1` the entry was “inactive”; with `Cc1cc(NC(=O)CSc2nc3ccccc3c(=O)n2CCCC(=O)NCc2ccco2)n[nH]1`, 3.55 µM (active).
For the compound `Cc1cccc2cc(CN(Cc3ccccc3)C(=O)c3cccc(F)c3)c(Cl)nc12`, the AC50 was 8.91 µM (active).
Still for that read-out and setting: the figure for `CC(=O)N=c1sccn1CC(=O)c1ccc([N+](=O)[O-])cc1` is 4.47 µM (active).
Still for that read-out and setting: the figure for `CN(C)Cc1cc(C(F)(F)F)ccc1C(O)(c1ccccc1)c1ccccc1` is 0.794 µM (active).
Same read-out and setting: the figure for `Cc1ccc(S(=O)(=O)N2CCC(C(=O)NCc3cccnc3)CC2)cc1` is 3.16 µM (active); for `Cc1cccc(Cn2cnc3c(NS(C)(=O)=O)c(C)c(C)cc32)c1` it is 2 µM (active).
Take `O=C(NCc1ccccn1)C1CC(c2ccc(Cl)c(Cl)c2)=NO1` (stereo unspecified): the concentration at half-maximal activity (AC50) is 25.1 µM (active).
The same measure, in the same setting: with `CC(C)CN1CCC2(CC1)CCN(C(=O)c1cccn1C)CC2` the entry was “inactive”; with `O=c1c(-c2ccc(F)cc2)nc2cnc(Nc3ccccc3)nc2n1Cc1cccs1`, “inactive”.
In the case of `COC(=O)[C@@H]1[C@@H](O)[C@]2(O)c3ccccc3O[C@]2(c2ccccc2)[C@H]1c1ccccc1`, the activity, negative = inhibition was -17.3% [at 11.4 µM] (inactive).
As for `N[C@@H](Cc1nn[nH]n1)C(=O)O`, the activity, negative = inhibition was -2.7% [at 11.4 µM] (inactive).
`N#CCCn1c(=O)c(CCc2ccccc2)nc2cnc(Oc3cccc(Cl)c3)nc21`: the AC50 is 0.794 µM (active).
Turning to `Cc1ccccc1C(=O)c1c[nH]c(C(=O)NCC2CCCO2)c1` (stereo unspecified), the activity, negative = inhibition was 2.67% [at 11.4 µM] (inactive).
Turning to `O=C(O)/C(=C\c1ccc(O)cc1)c1cccc2ccccc12`, the activity, negative = inhibition was -2.12% [at 11.4 µM] (inactive).
Regarding `COc1cc2c(cc1OC)C(C(=O)Nc1ccc3c(c1)OCCO3)C(c1cccnc1)N(C)C2=O` (stereo unspecified), the AC50 was 28.2 µM (active).
As to `COc1cccc(Cn2c(=O)c(-c3cccs3)nc3cncnc32)c1`, the AC50 was 5.01 µM (active).
Turning to `O=C(Nc1cccn2ncnc12)c1ccc(Cl)cc1Cl`, the AC50 entry was “inactive”.
Still for that read-out and setting: the entry for `CC(C)C(=O)Nc1ccc(Sc2ccc(F)cc2)cc1` is “inactive”.
Same read-out and setting: with `O=C(O)/C=C/C(=O)Nc1ccccc1-c1ccccc1` the entry was “inactive”.
Consider `Cc1cc(NCc2ccccn2)ccc1Br`, for which the AC50 is 12.6 µM (active).
Same read-out and setting: the figure for `Clc1ccccc1-c1nccc(NCCN2CCOCC2)n1` is 15.8 µM (active).
Consider `Cc1oc(-c2cccs2)[n+]([O-])c1C`, for which the AC50 entry is “inactive”.
Same read-out and setting: with `Cc1ccnc(NCn2nnc3ccccc32)c1` the entry was “inactive”.
As to `c1ccc(CN(CC2=NCCN2)c2ccccc2)cc1`, the AC50 result is “inactive”.

The AC50 is the concentration giving half of the maximal activity seen.
